Mac1 fbg enh: CD11b/CD18-fibrinogen binding enhancement | K562 CD11b/CD18 adhesion to fibrinogen, ATPlite luminescence | AID 1499 | P05107+P11215 | hit rate 0.07% among 93,000 | activation, % at 10 µM;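 active = 10 µM primary screen giving 50% or more activity, confirmed by 40% or more on retest at that dose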
Target sequence (P05107 whole entry, looked up, other chains not shown): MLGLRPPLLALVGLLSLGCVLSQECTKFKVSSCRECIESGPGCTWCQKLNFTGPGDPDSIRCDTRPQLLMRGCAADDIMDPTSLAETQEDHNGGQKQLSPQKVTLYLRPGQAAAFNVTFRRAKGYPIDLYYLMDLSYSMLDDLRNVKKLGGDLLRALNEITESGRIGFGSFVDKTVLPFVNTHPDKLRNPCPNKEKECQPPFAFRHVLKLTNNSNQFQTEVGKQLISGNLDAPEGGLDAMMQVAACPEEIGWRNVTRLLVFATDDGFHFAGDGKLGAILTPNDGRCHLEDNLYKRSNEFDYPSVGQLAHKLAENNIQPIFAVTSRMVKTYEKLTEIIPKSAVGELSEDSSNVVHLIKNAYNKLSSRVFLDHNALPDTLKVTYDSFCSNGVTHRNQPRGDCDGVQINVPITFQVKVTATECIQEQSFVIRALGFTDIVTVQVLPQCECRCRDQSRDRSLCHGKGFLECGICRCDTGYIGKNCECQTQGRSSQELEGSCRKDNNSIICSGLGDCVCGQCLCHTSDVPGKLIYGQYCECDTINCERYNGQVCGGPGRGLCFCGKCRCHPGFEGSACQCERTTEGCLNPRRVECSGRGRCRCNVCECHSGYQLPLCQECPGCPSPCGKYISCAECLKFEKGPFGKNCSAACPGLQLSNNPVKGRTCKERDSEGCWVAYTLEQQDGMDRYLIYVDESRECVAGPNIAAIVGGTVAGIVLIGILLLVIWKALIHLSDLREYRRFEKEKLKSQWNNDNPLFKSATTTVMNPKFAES
CYP2C9 act: CYP2C9 (human) activation; P11712; recombinant CYP2C9, luciferin-H conversion, luminescence; stronger effect = higher value; factor 1 = untreated enzyme, 0 = blocked; activation factor at 5 µM; hit rate 1.4% among 96,000;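 active = activation factor of 2 or more for CYP2C9 at a 5 µM dose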;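 also: 0 = sulfaphenazole-blocked wells and 1 = vehicle-only wells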
CYP2C9 inhib: blocks human cytochrome P450 2C9. CYP2C9 Supersomes, luciferin-H conversion, luminescence. hit rate 20% among 96,000. inhibition, % at 5 µM;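 active = blocking of liver enzyme CYP2C9 beyond about 50% at 5 µM, limit read from the data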
CYP2C19 act: cytochrome P450 2C19 (human) activation; P33261; recombinant CYP2C19, luciferin-H EGE luminescence; stronger effect = higher value; 0 = fully inhibited enzyme, 1 = untreated enzyme; activation factor at 5 µM; 96,000 tested, under 10 active;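 active = activation factor of at least 2 at 5 µM in the primary screen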;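 also: 0 = wells with 2.5 mM tranylcypromine and 1 = vehicle-only wells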
CYP2C19 inh: inhibitors of human CYP2C19; P33261; CYP2C19 Supersomes, luciferin-H EGE luminescence, 30 min; inhibition, % at 5 µM; hit rate 21% among 96,000; AID 778;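 active = CYP2C19 inhibition above a set limit at 5 µM in the primary screen, cut at about 50% in these data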;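 also: plate controls were negative control wells for no effect and 2.5 mM tranylcypromine positive control for full effect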
Mac1 fbg inh: blocks human CD11b/CD18 adhesion to fibrinogen. hit rate 0.54% among 93,000. inhibition, % at 10 µM. P05107+P11215. K562 CD11b/CD18 adhesion to fibrinogen, ATPlite luminescence; Mn2+ added to activate the integrin;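 active = primary inhibition of 50% or more at 10 µM, then 40% or more on retest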
The depositor's hits bear a star; / = no result given. Compounds with a hit are over-represented: about 28% of the library has one in this group of screens.

SMILES | Mac1 fbg enh | CYP2C9 act | CYP2C9 inhib | CYP2C19 act | CYP2C19 inh | Mac1 fbg inh
Cc1nn(CC(=O)Nc2ccc(Cl)cn2)c(C)c1[N+](=O)[O-] | -4 | 1.1 | -6 | 0.5 | 48 | -38
O=C(NC1CCCCC1)NC1CC2CCC(C1)N2Cc1nnnn1Cc1ccc2c(c1)OCO2 (configuration not stated) | / | 0.9 | 6 | 0.8 | 20 | /
CSc1ccccc1C(=O)NCc1ccc2c(c1)OCO2 | 2 | 0.9 | 12 | 0.1 | 94* | -1
Cc1cccc2cc(/C=N/NC(=O)CN3CCOCC3)c(Cl)nc12 | -2 | 1.2 | -22 | 1.1 | -8 | -10
O=C(CSc1nnc(-c2ccncc2)n1-c1ccccc1)N1CCN(c2ccc(Cl)cc2)CC1 | -2 | 0.7 | 27 | 0.8 | 15 | -10
Cc1ccc(N(C(=O)C2CCCC2)C2C=CS(=O)(=O)C2)cc1C (configuration not stated) | 7 | 0.9 | 5 | 0.9 | 10 | -48
COc1ccccc1CC(=O)N1CCN(c2ccccn2)CC1 | / | 1.3 | -27 | 0.4 | 58* | /
O=C(Nc1ccc2c(c1)OCCO2)c1ccc(Br)c(S(=O)(=O)N2CCOCC2)c1 | -4 | 0.5 | 53* | 0.2 | 82* | 7
O=C(NCc1ccc2c(c1)OCO2)c1ccc(CN2CCOCC2)cc1 | -2 | 0.9 | 9 | 1 | 2 | -1
CC(C)OC(=O)CC(=O)CSc1nc2c(cc1C#N)CCCCCC2 | -3 | 0.4 | 63* | 0.5 | 47 | -5
O=C(Nc1nc2ccc(S(=O)(=O)N3CCCCC3)cc2s1)C1CCCO1 (configuration not stated) | 2 | 0.2 | 77* | 0.9 | 7 | 8
O=c1oc(-c2cccs2)nc2sc3c(c12)CCCC3 | -2 | 0.4 | 64* | 0.8 | 20 | -20
CC(Oc1ccccc1)C(=O)Nc1cccc(F)c1 (configuration not stated) | -4 | 0.8 | 24 | 0.6 | 38 | -8
CCN(CC)Cc1cc(CC(C(N)=O)C(N)=O)ccc1OC | -2 | 1 | -1 | 1 | 3 | 0
COc1ccccc1N(CC(N)=O)S(=O)(=O)c1ccc(C)cc1 | 0 | 0.6 | 44 | 0.7 | 28 | -16
COC(=O)c1sc(S(=O)(=O)Nc2ccc3cn[nH]c3c2)c(C(=O)OC)c1C | 6 | 0.1 | 92* | 0.5 | 52* | -33
O=S(=O)(NCC1CCCO1)c1cc(Cl)ccc1Br (configuration not stated) | -1 | 1.6 | -59 | 0.7 | 30 | -19
O=C1C2C(C(=O)N1/N=C/c1cc(Br)cc([N+](=O)[O-])c1O)C1C=CC2C12CC2 (configuration not stated) | -5 | 0.9 | 8 | 0.8 | 24 | 66*
CC(C)(C)c1ccc(C2CC2C(=O)N/N=C\c2cc3ccccc3nc2Cl)cc1 (configuration not stated) | / | 0.4 | 62* | 0.8 | 24 | /
O=C(CSc1nnnn1-c1cccnc1)NCc1cccs1 | -1 | 0.9 | 13 | 0.8 | 17 | -6
CCCNc1nc(C)c(C(C)=O)cc1C#N | -3 | 1 | -3 | 0.8 | 20 | -8
Clc1ccc(Oc2nc(Oc3ccc(Cl)cc3)nc(N3CCOCC3)n2)cc1 | -3 | 0.8 | 15 | 0.9 | 15 | 15
CCOC(=O)C1CN(C(C)(C)C)C(=O)C1=O (configuration not stated) | 0 | / | / | / | / | -1
COc1cccc(C(=O)Nc2nc(-c3ccc(S(=O)(=O)N4CCOCC4)cc3)cs2)c1 | 0 | 0.2 | 83* | 0.7 | 30 | 29
CCCCNC(=O)c1onc(CSc2ccc(F)cc2)c1C(=O)O | / | 0.4 | 58* | 0.9 | 6 | /
SMILES | Mac1 fbg enh | CYP2C9 act | CYP2C9 inhib | CYP2C19 act | CYP2C19 inh | Mac1 fbg inh
O=C(Cc1cccs1)N1CCN(S(=O)(=O)c2ccccc2)CC1 | -4 | / | / | / | / | 6
COc1cc(C(=S)N2CCCC2)ccc1OC(=O)c1ccc(Cl)cc1[N+](=O)[O-] | / | 1.6 | -59 | 0.7 | 32 | /
O=C(COc1ccccc1)Nc1nnc(-c2ccc3c(c2)CCCC3)o1 | 2 | 0.5 | 52* | 0.9 | 12 | -28
c1ccn2c(SCc3cn4ccsc4n3)nnc2c1 | 1 | 1 | -3 | 0.8 | 20 | -18
CCOC(=O)N1CCN(C(=O)c2ccc3c(c2)NC(=O)C(N2CCOCC2)S3)CC1 (configuration not stated) | -3 | 0.9 | 7 | 0.8 | 15 | 6
Cc1csc(SCC(=O)Nc2cc(S(=O)(=O)N3CCCC3)ccc2Cl)n1 | -3 | 0.5 | 54* | 0.7 | 31 | 6
Cc1cc(C)c(C)c(S(=O)(=O)N2CCN(CC(=O)NC(=O)NCc3ccccc3)CC2)c1C | 0 | 1.3 | -30 | 1 | -4 | -9
O=C(Nc1ccc(N2CCN(C(=O)c3ccco3)CC2)c(Cl)c1)c1cc2ccccc2o1 | 5 | 0.1 | 92* | 0.3 | 71* | 51
CCOc1cc(-c2cc(-c3ccc(C)o3)nc(N)c2C#N)ccc1O | 27 | 0.6 | 38 | 0.8 | 18 | -6
Nc1ccccc1OCCOCCOCCOc1ccccc1N | -2 | 0.4 | 60* | 0.3 | 75* | -7
COc1ccccc1C1CC(c2cccs2)=Nc2ccccc2S1 (configuration not stated) | -2 | 0.2 | 80* | 0.1 | 90* | -6
COc1ccc(OCC(=O)Nc2ccc(C)cc2)cc1 | 2 | 0.5 | 52* | 0.2 | 82* | -1
COc1ccc(OC(=O)c2cccc([N+](=O)[O-])c2)c(C(=O)/C=C/c2cccs2)c1 | 2 | 0.3 | 75* | 0.4 | 62* | -20
CCOC(=O)Nc1oc2ccccc2c(=O)c1CN1CCOCC1 | -2 | 0.9 | 12 | 1 | 1 | -3
Cc1ccc(S(=O)(=O)/C=C/c2ccccc2)cc1 | 2 | / | / | / | / | -15
Cc1cc(NCCN2CCOCC2)n2nc(C)c(-c3ccc(Cl)cc3)c2n1 | 9 | 0.4 | 57* | 0.5 | 46 | -18
CCCCn1nnc(NC(=O)CC23CC4CC(CC(C4)C2)C3)n1 | 0 | 1.1 | -12 | 0.9 | 5 | -4
COc1cccc(NC(=O)CSCc2n[nH]c(=O)[nH]2)c1 | 2 | 1 | -3 | 1.1 | -6 | -2
Cc1ccc(N(CC(=O)NC2CCCC2)C(=O)c2c(C)noc2C)cc1C | / | 0.7 | 29 | 0.8 | 18 | /
N#Cc1cccc(NC(=O)CSc2ccc3c4c(cccc24)C(=O)c2ccccc2-3)c1 | 62 | 0.3 | 74* | 0.7 | 30 | -2
Cc1ccc(S(=O)(=O)Cc2ccc(C(=O)NCc3ccc4c(c3)OCO4)o2)cc1 | -3 | 0 | 98* | 0.2 | 84* | 15
O=C(CSCc1ccccc1Cl)Nc1ccc2c(c1)OCCO2 | / | 0.4 | 60* | 0.7 | 26 | /
CCOC(=O)C1=C(c2ccccc2)Nc2nc(C)nn2C1c1cccc(OC)c1OC (configuration not stated) | 5 | 0.8 | 25 | 0.9 | 14 | -23
CCCCOCCCNC(=O)Cc1ccccc1OC | -1 | 1 | -1 | 0.3 | 73* | -5

Bioassay records deposited in PubChem by Sanford-Burnham Center for Chemical Genomics.
